Source: PubChem (Broad Institute)
EWS-Fli block: inhibitors of EWS/Fli oncoprotein transcriptional activity | A673 NR0B1-luciferase reporter, viability-normalised | inhibition, % at 12.6 µM | 350,000 compounds, 0.67% hits;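 active means mean inhibition of at least 50% after viability correction, with every replicate also passing that limit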;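 further: firefly luciferase signal divided by Alamar Blue viability fluorescence both relative to DMSO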
LGR2 antag: blocks bursicon-induced cAMP signaling via Drosophila LGR2; 380,000 compounds, 0.35% hits; inhibition, % at 9.99 µM; HEK293 LGR2, CRE-luciferase, bursicon-stimulated, 4 h;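 active means drop in luminescence signal, shown as inhibition above about 50% in the replicate tests, limit read from the data, passing the limit was not always enough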;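 further: agonist challenge used bursicon conditioned medium at about half maximal strength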
RAD54 inh: blocks human RAD54 Holliday junction branch migration; 360,000 compounds, 0.14% hits; FAM/BHQ fluorescence; inhibition, % at 10.4 µM; Q92698;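 active means mean normalized replicate activity at least 40 and at least half of replicates scoring 40 or more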;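 further: 0% = median of neutral control wells and 100% = median of positive control wells; inhibitors cause a drop in the FAM fluorescence signal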
GSIS activator: GLuc luminescence reporter in INS-1E cells, primary screen for activators of glucose-dependent secretion of insulin; 370,000 compounds, 0.61% hits; activation, % at 16.6 µM; INS-1E GLuc reporter insulin secretion, 2-3 h;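 active means lowest replicate activation of at least 40%, so every replicate reaches that level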;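 further: 0% = median of neutral control wells and 100% = median of IBMX positive control wells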
F508del corr: correctors of CFTR F508del function in bronchial epithelial cells; CFBE cells, YFP halide quenching; stimulated with forskolin plus potentiator P3; % fluorescence drop versus neutral controls; activity (quench increase), % at 7.58 µM; 350,000 compounds, 0.36% hits; AID 720511;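 active means mean added fluorescence quench of at least 8% versus neutral control, with both replicates also reaching 8%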;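 further: cells transiently co-express mutant CFTR-F508del with the halide-sensitive YFP; corrector assay measuring rescue of mutant channel to the surface after 24 h compound exposure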
RAD52 anneal inh: inhibitors of human RAD52 DNA annealing. P43351. recombinant RAD52 DNA annealing, FRET fluorescence. inhibition, % at 18.7 µM. 360,000 compounds, 0.46% hits. AID 651710;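 active means every replicate showing at least 50% inhibition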
Target sequence (P43351 whole entry, looked up): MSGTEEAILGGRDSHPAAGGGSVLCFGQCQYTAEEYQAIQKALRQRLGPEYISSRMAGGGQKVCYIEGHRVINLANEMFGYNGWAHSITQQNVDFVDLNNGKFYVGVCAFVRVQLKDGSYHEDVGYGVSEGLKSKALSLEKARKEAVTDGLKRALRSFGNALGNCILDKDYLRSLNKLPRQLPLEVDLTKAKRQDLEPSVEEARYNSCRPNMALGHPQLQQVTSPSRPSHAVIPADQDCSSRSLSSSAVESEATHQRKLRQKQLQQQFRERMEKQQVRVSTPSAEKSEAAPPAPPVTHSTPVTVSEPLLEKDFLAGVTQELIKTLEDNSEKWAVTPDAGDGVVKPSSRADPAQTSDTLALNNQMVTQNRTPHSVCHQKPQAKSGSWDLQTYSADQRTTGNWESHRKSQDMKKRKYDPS
* = called active by the depositor. Sampled rows, rich in hits. Any-hit rate of the full collection: about 1.8%.

`COc1ccc(-n2ncc(Cl)c(Cl)c2=O)cc1` gave EWS-Fli block 55*, LGR2 antag 106*, GSIS activator -7, F508del corr -1 and RAD52 anneal inh -4.
CCOc1ccc(CCNC(=O)COC(=O)COc2ccc(C(C)=O)cc2)cc1OCC was read as EWS-Fli block -2, LGR2 antag 0, RAD54 inh -4, GSIS activator 6, F508del corr -1 and RAD52 anneal inh -9.
For COc1ccc(OC)c(S(=O)(=O)NCCCN2CCOCC2)c1 the results were EWS-Fli block 9, RAD54 inh -2, F508del corr 0 and RAD52 anneal inh 0.
For CCOc1ccc(Nc2oc(-c3cccc(Cl)c3)nc2C#N)cc1 the results were LGR2 antag -11 and GSIS activator 106*.
For O=C(CCCN1C(=O)/C(=C/c2ccccc2Cl)SC1=S)NNC(=O)c1ccccc1Cl the results were EWS-Fli block 66*, LGR2 antag -2, GSIS activator -1 and RAD52 anneal inh -9.
Screening COc1cc2c(cc1OC)C1=C(C#N)CCC(=NC(=O)c3ccco3)N1CC2 returned EWS-Fli block 9, RAD54 inh -4, GSIS activator 75*, F508del corr 4 and RAD52 anneal inh -7.
`O=C(CSc1nnc(-c2ccccc2)o1)Nc1ccccc1F` gave EWS-Fli block 78*, LGR2 antag 24, RAD54 inh -8, GSIS activator -1, F508del corr 2 and RAD52 anneal inh -10.
`O=C(Nc1ccc(Cl)cc1)Nc1cccc(C(=O)O)c1` gave EWS-Fli block 82*, LGR2 antag 92*, GSIS activator -1, F508del corr 0 and RAD52 anneal inh -1.
Screening Cc1ccc(C(=O)NCC(=O)Nc2cc(C)ccn2)cc1 returned EWS-Fli block -77, LGR2 antag -38, RAD54 inh -1, GSIS activator -6, F508del corr 1 and RAD52 anneal inh -19.
CC(C)CCOc1ccc(/C=N/N2C(=O)CSC2=S)cc1 was read as EWS-Fli block -6, LGR2 antag 5, RAD54 inh 1, GSIS activator 15, F508del corr 0 and RAD52 anneal inh -45.
Screening CN(C)c1ccc(/C=C2\SC(N3CCCCC3)=NC2=O)cc1 returned EWS-Fli block 51*, LGR2 antag 45, RAD54 inh -2, GSIS activator -19, F508del corr 3 and RAD52 anneal inh -27.
`CCCc1nnc(NC(=O)c2cc3ccccc3oc2=O)s1` gave LGR2 antag -2, RAD54 inh 2 and GSIS activator -11.
`COc1cccc(-c2nc3ccccc3s2)c1` gave RAD54 inh -7.
Screening c1ccc(-c2cc(-c3cc(-c4ccccc4)on3)no2)cc1 returned EWS-Fli block -81, LGR2 antag 7, F508del corr 0 and RAD52 anneal inh -13.
Screening CCN(CC)S(=O)(=O)c1ccc(/C=C/C(=O)OCC(=O)NC(=O)C2COc3ccccc3O2)cc1 (stereo not drawn) returned EWS-Fli block -14, LGR2 antag 9, GSIS activator -12, F508del corr -2 and RAD52 anneal inh -12.
`Cc1nn(CC(=O)Nc2ccccn2)c(C)c1[N+](=O)[O-]` gave LGR2 antag 3, RAD54 inh -3 and GSIS activator 19.
Screening Cc1nn(-c2ccccc2)c2nc(N)c(C#N)c(-c3ccc(O)c(O)c3)c12 returned EWS-Fli block 15, LGR2 antag -1, RAD54 inh 4, GSIS activator -21, F508del corr 2 and RAD52 anneal inh -21.
COCCNc1nc(Oc2cccc(F)c2)c2sccc2n1 was read as EWS-Fli block 3, LGR2 antag -12, RAD54 inh -10, GSIS activator 11, F508del corr 2 and RAD52 anneal inh -10.
Screening CCOc1ccc(CCNS(=O)(=O)c2c(C)nc3scc(C)n3c2=O)cc1OCC returned EWS-Fli block 9, LGR2 antag -23, RAD54 inh 2, GSIS activator 52*, F508del corr 2 and RAD52 anneal inh -6.
For CS(=O)(=O)N1CC(=O)N2[C@H](C1)[C@H](c1ccc(C#Cc3ccc(F)cc3)cc1)[C@@H]2CO the results were EWS-Fli block -10, LGR2 antag 3, GSIS activator -6, F508del corr 10* and RAD52 anneal inh -12.
Screening CSc1nc(N)n2nc(C(C)(C)C)cc2n1 returned EWS-Fli block -13, LGR2 antag -32, GSIS activator 54*, F508del corr -2 and RAD52 anneal inh 2.
`CC(C)C1CC2=C(C(=O)OC(C)(C)O2)C(c2ccc(Cl)cc2)O1` (stereo not drawn) gave EWS-Fli block 3, LGR2 antag -4, RAD54 inh -5, F508del corr -2 and RAD52 anneal inh -3.
O=C(Nc1cc(C(F)(F)F)ccc1-n1cncn1)C1CC1 was read as EWS-Fli block -5, LGR2 antag -1, RAD54 inh 7, GSIS activator 44, F508del corr -2 and RAD52 anneal inh -6.
Screening O=C(/C=C/C(Cl)(Cl)Cl)Nc1ccc(Cl)cc1 returned EWS-Fli block 53*, LGR2 antag -38, GSIS activator 170*, F508del corr -1 and RAD52 anneal inh -4.
For CCOc1ccc(CCNC(=O)CSCc2ccc(C)cc2)cc1OCC the results were EWS-Fli block 1, LGR2 antag -5, GSIS activator -33 and RAD52 anneal inh -3.
`COc1ccc2c3c(n(C)c2c1)[C@H](CO)NCC31CCN(Cc2cc(-c3ccccc3)on2)CC1` gave EWS-Fli block -6, LGR2 antag 4, GSIS activator 12, F508del corr 12* and RAD52 anneal inh 67*.
Screening Cc1cc(SCC(=O)NCCN2C(=O)CSC2=O)nc2c(C)cccc12 returned LGR2 antag 15 and GSIS activator 46*.
`O=C(Cn1cnc2c(OCc3ccccc3)ncnc21)N[C@H](CO)Cc1cc2ccccc2[nH]1` gave EWS-Fli block 2, LGR2 antag -9, RAD54 inh -4, GSIS activator 49*, F508del corr 0 and RAD52 anneal inh -5.
Screening CC1(C)N([O-])c2cc([N+](=O)[O-])ccc2[N+]1=O returned EWS-Fli block 9, F508del corr -1 and RAD52 anneal inh 11.
For O=C(C1CCCC1)N1C[C@@H]2N[C@H](C1)C2c1ccc(-c2cccc(F)c2)cc1 (stereo partly drawn) the results were EWS-Fli block -4, LGR2 antag -16, GSIS activator 20, F508del corr 1 and RAD52 anneal inh 8.
